Reference: PubChem BioAssay (EPA / NIEHS)
Several values for one entry are separate records, joined by “and”; a condition that tells them apart may be missing. Equal entries are not always repeated. A structure can be active in one record and inactive in another. Activity calls are given as the source filed them. Rule for the calls: active = hit-call score of the fitted dose curve at least 0.9, where 1 is the maximum; inactive = score below 0.9.

Assays:
Settings in all cases: mRNA level, 48 h; actives raise or lower the signal
[1] = read-out: Pro-epidermal growth factor (Homo sapiens) (UniProt P01133); assay: LTEA_HepaRG_EGF: Life Technologies and Expression Analysis (LTEA) Assay for Epidermal growth factor (EGF) using HepaRG (AID 2283489)
Experimental: LTEA_HepaRG is a cell based, multiplexed-readout assay that uses HepaRG, a human liver cell line, with measurements taken at 48 hours after chemical dosing on a 96-well plate.LTEA_HepaRG_EGF is one of 102 assay component(s) measured in the LTEA HepaRG cell culture assay. It is a marker of Cell proliferation, survival, death.Data from the assay component LTEA_HepaRG_EGF was analyzed into 1 endpoint. This assay endpoint, LTEA_HepaRG_EGF, was analyzed with bidirectional fitting relative to DMSO as the negative control and baseline of activity. Using a type of inducible reporter, measures of mRNA induction for gain or loss-of-signal activity can be used to understand regulation of transcription factor activity. To generalize the intended target to other relatable targets, this assay endpoint is annotated to the growth factor intended target family, where the subfamily is EGF-like domain.
A total of 1060 chemcials from the ToxCast library were tested in eight-point concentration-response experiments. Cell culture and cytotoxicity assays were conducted at Thermo Fisher Scientific's Custom Services facility (Madison, WI). A single lot of human HepaRG cells (Thermo Fisher Scientific, Frederick, MD) was used for the cell culture experiments. 96-well format collagen type I coated plates of human HepaRG cells were prepared using established methods. Briefly, cryopreserved HepaRG cells were thawed, plated at a density of approximately 100,000 cells/well in HepaRG Thaw, Plate, and General Purpose media (HPRG770, Thermo Fisher Scientific), and incubated for 48 hours. 0.5% DMSO was selected as vehicle control to balance the requisite need of DMSO in HepaRG cultures to maintain differentiation (for example, baseline metabolism, proportions of hepatocytes vs. cholangiocytes), while enabling further hepatic receptor pathway activation (for example, PXR and CAR) in response to chemical exposure. 48 hours after plating, the culture medium was replaced with HepaRG Serum-Free Incudtion Media. Cells were exposed to each test chemical in duplicate and maintained in CO2 incubators for another 48 hours. Chemical plates were thawed to room temperature and 200x concentrations of treatment groups were prepared. 8-point conentration-reponse curves were made with the highest exposure at 100 uM, followed by half-log dilutions, all in 0.5% DMSO. Each test plate contained variouse controls, induction positive controls (1mM phenobarbital), cytotoxicity positive controls ([…] aflatoxin B1), vehicle controls (0.5% DMSO), and total lysis controls (0.5% DMSO). Cell morphology images were taken using an Essen IncuCyte FLR automated microscope, with six 96-well plates imaged in about 24 minutes. Images were captured and exported and JPEG files. Spent culture media was transfered to black-well plates for the LDH assay, and remaining media was sorted at -80 C for later use. Cells were treated with RLT buffer and frozen until shipped for gene expression analysis. Total RNA was isolated from the cell suspension in 75 uL of Buffer RLT (Qiagen, Germantown, MD 20874) by Quintiles/Expression Analysis (Durham, NC) using a custom isolation procedure. Total RNA from each plate well was transferred to a preamplification plate. Fluidigm's 96.96 Dynamic ArrayTM (Fluidigm, Amsterdam, the Netherlands) technology was used for gene expression analyses by quantitative reverse transcription polymerase chain reaction (qRT-PCR, performed by Quintiles/Expression Analysis, Durham, NC)89. Standard TaqManTM Assays (Applied Biosystems/ThermoFisher Scientific, Foster City, CA) were used to assess the expression of 93 genes selected based on their selectivity and sensitivity to important hepatic receptors known to be modulated by environmental chemicals; importance in human hepatocyte functionality; and hepatotoxicity. […]

[2] = read-out: Early growth response protein 1 (EGR1) transcription factor, EGR1 (gene 1958); assay: LTEA_HepaRG_EGR1: Life Technologies and Expression Analysis (LTEA) Assay for Early growth response protein 1 (EGR1) transcription factor using HepaRG (AID 2283490)
How it was run: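 Differentiated HepaRG cells in serum-free induction medium exposed 48 hours, duplicate, to 8 half-log concentrations up to 100 uM in 0.5% DMSO. EGR1 mRNA measured by TaqMan qRT-PCR, normalized to ACTB, GAPDH, POLR2A; bidirectional fit versus DMSO.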

[3] = read-out: Ezrin (EZR), EZR (gene 7430); assay: LTEA_HepaRG_EZR: Life Technologies and Expression Analysis (LTEA) Assay for Ezrin (EZR) using HepaRG (AID 2283491)
How it was run: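 Differentiated human HepaRG cells, 48 h after plating, were exposed in serum-free induction medium for 48 hours to eight half-log concentrations up to 100 uM in 0.5% DMSO. EZR mRNA was measured by TaqMan qRT-PCR, normalized to ACTB, GAPDH and POLR2A, and fitted bidirectionally against DMSO.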

[4] = read-out: Cytochrome P450 3A7 (Homo sapiens) (UniProt P24462); assay: LTEA_HepaRG_CYP3A7: Life Technologies and Expression Analysis (LTEA) Assay for CYP3A7 using HepaRG (AID 2283492)
How it was run: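 Human HepaRG liver cells, 48 h post-plating, switched to serum-free induction medium and exposed in duplicate for 48 h. Dosing: 100 uM top, half-log dilutions, 8 points, 0.5% DMSO vehicle. Read-out: CYP3A7 mRNA, gain or loss fitted against DMSO baseline.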

CYP3A5 (gene 1577) = assay: LTEA_HepaRG_CYP3A5: Life Technologies and Expression Analysis (LTEA) Assay for CYP3A5 using HepaRG (AID 2283493)
How it was run: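 mRNA induction or loss of CYP3A5 assessed in HepaRG after 48 h dosing, 100 uM top concentration, duplicate wells; TaqMan qRT-PCR with ACTB, GAPDH, POLR2A normalization; 0.5% DMSO as negative control.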

[5] = read-out: Fatty Acid-Binding Protein 1 (FABP1), FABP1 (gene 2168); assay: LTEA_HepaRG_FABP1: Life Technologies and Expression Analysis (LTEA) Assay for Fatty Acid-Binding Protein 1 (FABP1) using HepaRG (AID 2283494)
How it was run: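 Differentiated human HepaRG cells exposed 48 h in serum-free induction medium to eight half-log concentrations up to 100 uM (0.5% DMSO), duplicate. FABP1 mRNA by qRT-PCR, normalised to ACTB, GAPDH, POLR2A; bidirectional fitting against DMSO.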

[6] = read-out: Cytochrome P450 4A22 (Homo sapiens) (UniProt Q5TCH4); assay: LTEA_HepaRG_CYP4A22: Life Technologies and Expression Analysis (LTEA) Assay for Cytochrome P450 4A22 (CYP4A22) using HepaRG (AID 2283495)
How it was run: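 Readout is CYP4A22 transcript induction or loss, quantified by qRT-PCR and normalized to ACTB, GAPDH and POLR2A. Human HepaRG cells receive test chemicals for 48 h at eight half-log concentrations from 100 uM in 0.5% DMSO.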

[7] = read-out: Cytochrome P450 7A1 (Homo sapiens) (UniProt P22680); assay: LTEA_HepaRG_CYP7A1: Life Technologies and Expression Analysis (LTEA) Assay for Cytochrome P450 7A1 (CYP7A1) using HepaRG (AID 2283496)
How it was run: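 Gene expression endpoint in human HepaRG liver cells treated for 48 h with test chemicals (up to 100 uM, 0.5% DMSO). Values come from bidirectional concentration-response fitting versus DMSO.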

[8] = read-out: Glutathione S-Transferase (GSTA2), GSTA2 (gene 2939); assay: LTEA_HepaRG_GSTA2: Life Technologies and Expression Analysis (LTEA) Assay for Glutathione S-Transferase (GSTA2) using HepaRG (AID 2283497)
How it was run: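 Differentiated human HepaRG cells were exposed in duplicate for 48 h in serum-free induction medium, 8 points from 100 uM top in half-log steps, 0.5% DMSO. GSTA2 mRNA was measured by TaqMan qRT-PCR, normalized to ACTB, GAPDH and POLR2A; bidirectional fit versus DMSO.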

[9] = read-out: Glutamate-cysteine ligase catalytic (GCLC), GCLC (gene 2729); assay: LTEA_HepaRG_GCLC: Life Technologies and Expression Analysis (LTEA) Assay for Glutamate-cysteine ligase catalytic (GCLC) using HepaRG (AID 2283498)
How it was run: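 Differentiated HepaRG cells exposed 48 h in serum-free induction medium, eight-point half-log series topping at 100 uM in 0.5% DMSO, duplicates. GCLC mRNA by qRT-PCR normalized to ACTB, GAPDH and POLR2A, fitted bidirectionally versus DMSO.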

Measured: AC50

Cytochrome P450 3A7 (Homo sapiens), sequence (P24462 whole entry, looked up): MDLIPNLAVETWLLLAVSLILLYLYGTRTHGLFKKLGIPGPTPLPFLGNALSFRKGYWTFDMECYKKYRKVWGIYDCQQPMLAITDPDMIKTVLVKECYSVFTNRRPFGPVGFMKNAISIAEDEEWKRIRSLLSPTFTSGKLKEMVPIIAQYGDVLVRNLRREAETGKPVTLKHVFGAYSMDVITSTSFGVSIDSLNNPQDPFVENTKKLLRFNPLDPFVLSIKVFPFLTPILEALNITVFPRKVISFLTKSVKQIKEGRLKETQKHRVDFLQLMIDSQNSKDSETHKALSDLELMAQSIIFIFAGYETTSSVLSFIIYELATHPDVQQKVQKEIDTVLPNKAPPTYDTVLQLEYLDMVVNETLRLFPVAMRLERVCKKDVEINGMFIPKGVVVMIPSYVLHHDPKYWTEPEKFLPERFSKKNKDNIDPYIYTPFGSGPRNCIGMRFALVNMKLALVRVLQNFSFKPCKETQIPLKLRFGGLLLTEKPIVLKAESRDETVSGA

COC(=O)c1ccc(C(=O)OC)cc1
inactive: all assays above

C#C[C@]1(O)CC[C@H]2[C@@H]3CCc4cc(O)ccc4[C@H]3CC[C@@]21C
inactive: all assays above

CC/C(=C(\c1ccccc1)c1ccc(OCCN(C)C)cc1)c1ccccc1
active: [2] 73.6 µM | [3] 81.4 µM and 50 µM | CYP3A5 (gene 1577) 86.7 µM | [5] 60 µM and 70.9 µM | [6] 14.5 µM and 20.7 µM | [8] 70.2 µM
inactive: [1] | [2] | [4] | CYP3A5 (gene 1577) | [7] | [8] | [9]

O=C(c1ccc(OCCN2CCCCC2)cc1)c1c(-c2ccc(O)cc2)sc2cc(O)ccc12
active: [2] 90.9 µM | [3] 50 µM | CYP3A5 (gene 1577) 41.4 µM | [5] 50 µM | [8] 69.1 µM
inactive: all other assays above

C=C(C)C(N)=O
inactive: all assays above

C[C@]12CC[C@@H]3c4ccc(O)cc4CC[C@H]3[C@@H]1CC[C@@H]2O
active: CYP3A5 (gene 1577) 50 µM | [5] 29 µM | [6] 50 µM
not listed: [4]
inactive: all other assays above

CCCCOCCOCCO
inactive: all assays above
